# HTT ATP protect: Huntington cell model cytoprotection by ATP luminescence; PC12 HTT-Q103 induced, cytoprotection, ATP luminescence, 40 h; hit rate 0.14% among 230,000; AID 1471; Potency, µM (top dose mostly 56.4 µM), for inactives: cytoprotection (ATP increase), hits mostly activators; further: potency means the concentration at half of the fitted maximal effect; % of control where 0% means no effect; nearly all actives have a fitted effect of over 45% in size
#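 Readout: ATPlite luminescence (ATP level). Model: stable PC12, inducible Htt exon1 Q103-GFP. Inducer: tebufenozide, 100 nM final. Compounds: dose series. No G418 in medium.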
# PNC inhibitor: inhibitors of perinucleolar compartment assembly; PC3M PTB-GFP, PNC prevalence imaging, 16 h; hits give low values; activity change (PNC), negative = inhibition, % at 10 µM; hit rate 3.1% among 140,000;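 active means readout at or below -70, meaning at least 70% loss of cells showing the perinucleolar compartment, a nuclear body marking cancer cells; inconclusive means readout between -30 and a set limit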;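 further: plate controls were DMSO wells for no effect and camptothecin positive control wells for full effect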
#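 Compounds are pinned in duplicate onto adhered PC3M cells stably expressing GFP-tagged PTB and incubated 16 h at 37 C. Cells are then fixed, nuclei stained with Hoechst, and PNC-positive cells counted.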
# HttQ103 aggreg: reduces HttQ103-GFP aggregates in PC12 cells; PC12 HttQ103-GFP aggregates, Acumen cytometry, 40 h; Potency, µM (titrated, usually from 46.1 µM), for the others: top-dose activity change, negative = inhibition, usual class: inhibitors; hit rate 1.1% among 220,000; further: potency means the concentration at half of the fitted maximal effect; on the % scale 0 is the no-effect control and ±100 the full control effect; nearly all actives have a fitted effect of over 60% in size
#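 Quantitative HTS on tebufenozide-induced (100 nM) PC12 cells stably expressing polyQ103 Huntingtin exon 1–GFP. Reduction of bright GFP aggregates, detected by laser scanning cytometry after lysis, identified actives across the titration.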
# NPSR antag: antagonists of human neuropeptide S receptor cAMP signaling; Q6W5P4; CHO-NPSR cells, cAMP TR-FRET, antagonist mode; Potency, µM (titrated, usually from 38.3 µM), for inactives: at the top dose activity change, negative = inhibition, most hits filed as inhibitors; hit rate 1% among 220,000; further: potency means the concentration at half of the fitted maximal effect; on the % scale 0 is the no-effect control and ±100 the full control effect; nearly all actives have a fitted effect of over 50% in size
# Target sequence (Q6W5P4 whole entry, looked up): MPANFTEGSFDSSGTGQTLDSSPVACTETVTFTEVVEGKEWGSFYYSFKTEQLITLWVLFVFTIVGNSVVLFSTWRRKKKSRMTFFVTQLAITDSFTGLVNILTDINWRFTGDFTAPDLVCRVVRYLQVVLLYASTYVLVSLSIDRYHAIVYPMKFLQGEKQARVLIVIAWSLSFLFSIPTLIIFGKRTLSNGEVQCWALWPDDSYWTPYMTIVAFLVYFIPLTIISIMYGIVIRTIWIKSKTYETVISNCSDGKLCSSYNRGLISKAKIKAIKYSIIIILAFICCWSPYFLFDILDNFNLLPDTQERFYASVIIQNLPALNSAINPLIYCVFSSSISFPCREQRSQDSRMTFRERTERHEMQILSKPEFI
# IMPase cell inh: membrane-permeable compound that blocks inositol monophosphatase; CHO-M1 cells, IP1 accumulation, HTRF TR-FRET ratio; 120,000 tested, under 10 active; inhibition (IP1 accumulation), % at 46.1 µM; P97697; AID 901; active means well fitted curve in the direction sought with a large enough effect in the signal ratio, not every such curve was filed as active; inconclusive means small, poorly fitted or top-dose-only effect, or a change in a side signal; inactive means no such curve, though single readings can be large or run the other way; the % refers to the signal ratio;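 further: cells stimulated with carbachol in lithium chloride buffer; plate controls were DMSO basal wells for no effect and reference inhibitor wells for full effect; higher means more IMPase inhibition seen as more IP1 and lower FRET ratio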
# Target sequence (P97697 whole entry, looked up): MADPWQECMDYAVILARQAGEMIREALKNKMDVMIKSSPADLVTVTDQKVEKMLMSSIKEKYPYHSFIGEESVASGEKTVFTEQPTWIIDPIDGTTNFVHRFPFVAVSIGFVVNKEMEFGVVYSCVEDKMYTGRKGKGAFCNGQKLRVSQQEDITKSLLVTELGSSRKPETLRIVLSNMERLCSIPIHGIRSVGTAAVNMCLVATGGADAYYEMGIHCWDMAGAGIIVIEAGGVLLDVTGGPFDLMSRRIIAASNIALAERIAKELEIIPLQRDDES
#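 The IP-One HTRF competitive assay in carbachol-stimulated CHO-M1 cells quantifies cellular IP1. Compounds spanned up to 46 uM final, and activity is expressed as AC50 from concentration-response fits of the ratio and donor data.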
# ALOX12 inhib: inhibitors of human 12-lipoxygenase (ALOX12); hit rate 0.12% among 150,000; P18054; Potency, µM (series often up to 57.1 µM), inactives show at the highest dose activity change, negative = inhibition, actives largely listed as inhibitors; purified 12-hLO, xylenol orange hydroperoxide absorbance; AID 1452; further: potency means the concentration at half of the fitted maximal effect; on the % scale 0 is the no-effect control and ±100 the full control effect; nearly all actives have a fitted effect of over 55% in size
#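 Purified human 12hLO (150 nM), preincubated 15 min with compound, then 40 uM arachidonic acid for 30 min, room temperature, Hepes pH 7.0 with 0.01% Triton X-100. Hydroperoxide detected by ferrous iron/xylenol orange; 573/405 nm absorbance ratio gives reaction progress.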
# * marks the source's active call; other numbers are inactive results; ? = inconclusive; · = no result given; [ ] = another dose, or the depositor's remark. The list is not random: actives were taken first. Their share in the collection is about 3.3%. Unless noted, the call rests on the fitted dose curve; in most records, active means well fitted curve in the direction sought with a large enough effect; inconclusive means small, poorly fitted or top-dose-only effect, or another doubt; inactive means no such curve, though single readings can be large; an effect the other way counts as inactive or inconclusive.
SMILES,HTT ATP protect,PNC inhibitor,HttQ103 aggreg,NPSR antag,IMPase cell inh,ALOX12 inhib
O=S(=O)(O)c1cc(N=Nc2cccc3ccccc23)c(O)c2ncccc12,-7%[10 µM],·,·,·,·,-5%[11.4 µM]
CC(=O)N1CCc2c(sc(NC(=O)c3ccc([N+](=O)[O-])o3)c2C#N)C1,-108%,·,5%[9.22 µM],2.5µM*,·,·
Cc1ccc(N(C)C(=O)N2CCN(S(=O)(=O)c3ccc(C)cc3)CC2)cc1,-8%,-15,13%,-7%[46.1 µM],0,-1%
CC(C)OCC1CC(CC(=O)NC(=S)Nc2cccc([N+](=O)[O-])c2)C(=O)O1 (stereo not drawn),15%[10 µM],-100*,11%,-9%[46.1 µM],-8,0%
O=C(Nc1ccccc1C(=O)O)c1ccc(NC(=O)c2ccc(Br)o2)cc1,2.2µM*,56,10%[1.84 µM],-13%[46.1 µM],-14,4%
COc1ccc(CN2CC(C(=O)NCCN3CCOCC3)CC2=O)cc1 (stereo not drawn),-3%,-90*,5%,17%[46.1 µM],19,-3%
COC(=O)C1=C(C(=O)OC)[C@@H]2N(C)c3ccccc3[C@@]23C[C@@H](C(=O)OC)N(S(=O)(=O)c2ccc([N+](=O)[O-])cc2)C3=N1,8%[10 µM],·,·,·,·,-2%[11.4 µM]
Clc1ccc(OCc2nn3c(C4CCCCC4)nnc3s2)c(Cl)c1,0%[0.074 µM],-82*,-25%,-20%[46.1 µM],-5,-10%
Cc1cc(NCCN(C)C)n2nc(-c3cccs3)cc2n1,-10%,-89*,-8%,-3%[46.1 µM],-3,2%
CC(C)Cn1c(=O)c(C(=O)NCc2ccccn2)c(O)c2ccccc21,-23%[10 µM],14,7.9µM*,?,-4,2%
COc1ccc(/C=N/NC(=O)c2cc(-c3ccc(Cl)cc3)n[nH]2)cc1OC,·,·,·,·,·,-3%
COc1ccc(-n2c(Cc3ccccc3)nnc2SCC(=O)N2CCCc3ccccc32)cc1,2%[10 µM],-100*,-7%,-21%[46.1 µM],-1,2%
O=C(NCCc1ccncc1)Nc1ccccc1,-23%[0.074 µM],-100*,15%,5%[46.1 µM],6,-3%
COC(=O)c1ccc(C2C(C(=O)OC(C)C)=C(C)N=C3SCCC(=O)N32)cc1 (stereo not drawn),5%,-90*,7%,-6%[46.1 µM],7,-4%
O=[N+]([O-])c1ccccc1Nc1c2ccccc2nc2ccccc12,12%[10 µM],·,8%[9.22 µM],-17%,·,·
N#Cc1cc(S(=O)(=O)c2ccccc2)c(N)[nH]c1=O,-5%[10 µM],-113*,-2%,6%[46.1 µM],-14[1.84 µM],7%
C/C(=N\Nc1ccc(C(F)(F)F)cn1)c1ccncc1,-51%,·,-7%,-11%,·,·
O=C1C=CCCC1,-1%,·,·,·,·,3%
Cc1nc2ccccc2c(=O)n1NC(=O)c1c(O)c2c(n(CC(C)C)c1=O)CCCC2,8%[10 µM],-94*,?,-27%[46.1 µM],?,-2%
O=C(Nc1ccc(S(=O)(=O)N2CCc3ccccc3C2)cc1)C1CCCO1 (stereo not drawn),-7%,-18,-10%,-24%[46.1 µM],21,-10%
O=C(COC(=O)C1=Cc2ccccc2OC1)NC1CCCC1,-19%[10 µM],-83*,-25%,-6%[46.1 µM],3[1.84 µM],0%
CCCOC(=O)c1ccc(Oc2cn[nH]c2-c2ccc(OCC)cc2O)cc1,-11%[0.074 µM],-117*,-3%,?,10,-26%
COc1ccc(NC(=O)CSc2nc(-c3ccc(OC)cc3)[nH]c2-c2ccc(OC)cc2)cc1,·,·,·,·,-9,·
CCOc1ccccc1C1CC(=O)Nc2cc(OC)c(OC)c(OC)c21 (stereo not drawn),-8%,38,2%,9%[46.1 µM],3,5%
Cn1c2c(c(=O)n(C)c1=O)C(C(F)(F)F)(C(F)(F)F)N=C(C1CCCCC1)N2,·,-93*,?,10%,·,-2%
SMILES,HTT ATP protect,PNC inhibitor,HttQ103 aggreg,NPSR antag,IMPase cell inh,ALOX12 inhib
NC(=O)c1ccc[n+]([C@@H]2OC(COP(=O)([O-])OP(=O)(O)OCC3OC(n4cnc5c(N)ncnc54)C(OP(=O)(O)O)C3O)C(O)C2O)c1 (stereo partly drawn),28%,·,·,·,·,-3%
Cc1ccc(-c2[nH]c3ccccc3c2SCCNC(=O)c2cc3ccccc3oc2=O)cc1,·,67,12%,-20%,·,-3%
COc1ccc(N(C(=O)Cc2cccs2)C(C(=O)NC2CCCCC2)c2cccn2C)cc1OC (stereo not drawn),7%[10 µM],-116*,2%,-26%[46.1 µM],·,-2%
Cc1c(C(=O)N/N=C/c2ccc(Cl)cc2)[nH]c2ccc(Cl)cc12,9%[1.9 µM],-112*,3%,-14%,1,1%
Cc1cc(C)c(S(=O)(=O)Nc2cc(Cl)c3oc4c(c3c2)C(=O)CCC4)cc1C,·,·,·,·,5,·
O=C(NC(NC(=S)Nc1ccccc1C(=O)O)C(Cl)(Cl)Cl)c1ccco1 (stereo not drawn),10%[10 µM],?,2%,5%,·,-1%
Cc1c2ccccc2c(CSC(=N)N)c2ccccc12,-55%[10 µM],·,·,·,·,1%[11.4 µM]
CC(=O)N1CCN(c2ccc(S(=O)(=O)NCCN(C(C)C)C(C)C)cc2[N+](=O)[O-])CC1,1%[10 µM],-105*,16%,9%,·,-4%
COc1ccc(Br)c(C(=O)N2CCN(S(=O)(=O)c3cccs3)CC2)c1,-7%[10 µM],·,-5%[9.22 µM],-12%,·,·
CC(=O)Nc1ccc(NC(=O)c2ccc(NS(=O)(=O)c3cc(C(C)(C)C)cc(C)c3C)cc2)cc1,·,-89*,19%,-30%,·,-3%
CCCCCCCCC(=O)NCc1cc(OC)c(O)cc1I,-4%,·,·,·,4,-2%
Cc1ccc(OCC(=O)N2CCc3ccccc32)cc1,·,11,-2%,-1%,·,-2%
Cc1ccc(O)c(C(=O)c2cnn(C(=O)COc3ccc(Cl)cc3)c2)c1,2%[10 µM],4,5.6µM*,0%,·,0%
CCc1cc(C(=O)c2ccc(OC)cc2)c(N)s1,·,·,0.11µM*,-7%,·,·
O=S(=O)(c1ccc2c(c1)OCCO2)N1CCN(c2cccc(Cl)c2)CC1,15%[10 µM],-27,?,-7%[46.1 µM],12,-1%
CCNc1nc(NCC)n2c(SCc3nc4ccccc4c(=O)[nH]3)nnc2n1,7%[10 µM],?,4%,-9%[46.1 µM],-6,1%
Cc1c(C(=O)N2CCN(c3ccc(F)cc3)CC2)sc2nc(-c3ccccc3)cn12,-17%,-8,-7%,-28%[46.1 µM],-1,1%
CC(=O)c1sc(N/N=C\c2ccccc2O)nc1C,16%[10 µM],·,9%[9.22 µM],1.6µM*,·,·
c1nc(N2CCCCC2)c2[nH]cnc2n1,3%,-119*,?,2%,-4,2%
Cc1cccc(NC(=O)CCc2ccc(C)o2)c1,-16%,-80*,10%,2%[46.1 µM],-6,3%
COc1ccc(Cl)cc1NC(=S)NCCC(c1ccccc1)c1ccccc1,-10%[10 µM],59,?,-33%,-9,?

# Screening data: PubChem, National Center for Advancing Translational Sciences (NCATS)
